Assay results from the supplement of paper PMC10849652.
The full data set covers some 8,800 targets. This sample favours those with a hit. About 0.5% of all pairs of compound and target were hits.

How the values were obtained:
Assay in all cases: log2 fold change, soluble protein after heating vs DMSO (PISA); higher = thermal stabilisation; K562 lysate, 10 uM; active = over 0.2 and 3.5 SD of the protein, either way, in both replicates (recomputed)
[1] = compound: CS(=O)(=O)CCNCc1ccc(-c2ccc3ncnc(Nc4ccc(OCc5cccc(F)c5)c(Cl)c4)c3c2)o1 [lapatinib]
Outline: (§1)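 To prepare the extract, K562 pellets were dounce-homogenised in PBS pH 7.4 with 1 mM MgCl2, giving crude material at 1 mg/mL protein. This was treated with 10 μM compound for 30 min, then heated in aliquots for 3 min over 48°C-58°C before pooling and addition of NP-40 to 0.5% at 4°C. Centrifugation at 21,000xg for 90 min left soluble protein in the supernatant, which TMTpro 16plex LC-MS/MS quantified with equalised channel sums. Results are log-two fold changes in thermal stability compared with solvent controls, from duplicates.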

[2] = compound: CS(=O)(=O)N1CCN(Cc2cc3nc(-c4cccc5[nH]ncc45)nc(N4CCOCC4)c3s2)CC1 [pictilisib]
Outline: as §1

[3] = compound: C[C@@H](Oc1cc(-c2cnn(C3CCNCC3)c2)cnc1N)c1c(Cl)ccc(F)c1Cl [crizotinib]
Outline: as §1

[4] = compound: C[C@H](C1=CC=C(C=C1)C(=O)NC2=C3C=CNC3=NC=C2)N
Outline: as §1

[5] = compound: C[C@H](Nc1ncnc2nc[nH]c12)c1cc2cccc(Cl)c2c(=O)n1-c1ccccc1 [duvelisib]
Outline: as §1

[6] = compound: Cc1cc(Nc2cc(CN3CCOCC3)c3nc(C)c(Cc4ccc(Cl)cc4F)n3n2)n[nH]1 [gandotinib]
Outline: as §1

[7] = compound: Cc1cc(Nc2cc(N3CCN(C)CC3)nc(Sc3ccc(NC(=O)C4CC4)cc3)n2)n[nH]1 [tozasertib]
Outline: as §1

[8] = compound: Cc1ccc(-n2nc(C(C)(C)C)cc2NC(=O)Nc2ccc(OCCN3CCOCC3)c3ccccc23)cc1 [doramapimod]
Outline: as §1

[9] = compound: Cc1ccc(NC(=O)c2ccc(CN3CC[C@H](N(C)C)C3)c(C(F)(F)F)c2)cc1Nc1nccc(-c2cncnc2)n1 [bafetinib]
Outline: as §1

[10] = compound: Cc1cccc(CC(=O)N2CCc3c2ccc(-c2cn(C)c4ncnc(N)c24)c3F)n1
Outline: as §1

[11] = compound: Cc1cn(-c2cc(NC(=O)c3ccc(C)c(Nc4nccc(-c5cccnc5)n4)c3)cc(C(F)(F)F)c2)cn1 [nilotinib]
Outline: as §1

[12] = compound: Cc1nc(Nc2n[nH]c3c2CN(C(=O)N[C@H](CN(C)C)c2ccccc2)C3(C)C)c2sccc2n1
Outline: as §1

[13] = compound: Cc1nc(Nc2ncc(C(=O)Nc3c(C)cccc3Cl)s2)cc(N2CCN(CCO)CC2)n1 [dasatinib]
Outline: as §1

[14] = compound: Cc1ncc(-c2ccnc(Nc3ccc(S(C)(=O)=O)cc3)n2)n1C(C)C
Outline: as §1

[15] = compound: Cn1cc(-c2ccc3c(c2)CCN3C(=O)Cc2cccc(C(F)(F)F)c2)c2c(N)ncnc21
Outline: as §1

[16] = compound: Cn1cc(CNCC2CCN(c3ncc(C(=O)NO)cn3)CC2)c2ccccc21 [quisinostat]
Outline: as §1

[17] = compound: Cn1cncc1[C@@](N)(c1ccc(Cl)cc1)c1ccc2c(c1)c(-c1cccc(Cl)c1)cc(=O)n2C [tipifarnib]
Outline: as §1

[18] = compound: NC(=O)Nc1cc(-c2cccc(F)c2)sc1C(=O)N[C@H]1CCCNC1
Outline: as §1

[19] = compound: NC(=O)c1cnc(N[C@@H]2CCCC[C@@H]2N)nc1Nc1cccc(-n2nccn2)c1
Outline: as §1

[20] = compound: NC1(c2ccc(-c3nc4ccn5c(=O)[nH]nc5c4cc3-c3ccccc3)cc2)CCC1
Outline: as §1

Measured: log2 fold change

TUBE1 (UniProt Q9UJT0)
Sequence of UniProt Q9UJT0 (Q9UJT0 whole entry, looked up): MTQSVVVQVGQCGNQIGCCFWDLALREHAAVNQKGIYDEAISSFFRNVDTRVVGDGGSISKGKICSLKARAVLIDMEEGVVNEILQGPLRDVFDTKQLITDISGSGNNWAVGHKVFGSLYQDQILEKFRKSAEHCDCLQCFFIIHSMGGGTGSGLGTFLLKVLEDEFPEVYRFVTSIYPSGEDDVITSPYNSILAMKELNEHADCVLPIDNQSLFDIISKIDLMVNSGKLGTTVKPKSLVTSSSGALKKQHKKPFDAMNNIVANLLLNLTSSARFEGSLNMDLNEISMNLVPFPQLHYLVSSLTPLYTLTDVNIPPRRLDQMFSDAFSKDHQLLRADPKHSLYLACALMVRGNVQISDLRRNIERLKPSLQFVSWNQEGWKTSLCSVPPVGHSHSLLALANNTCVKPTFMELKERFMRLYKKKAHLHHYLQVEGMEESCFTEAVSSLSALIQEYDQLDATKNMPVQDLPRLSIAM
inactive: [1] -0.008 | [2] -0.005 | [3] 0.095 | [4] 0.214 | [5] -0.01 | [6] -0.076 | [7] 0.054 | [8] -0.034 | [9] -0.066 | [10] -0.029 | [11] 0.036 | [12] -0.051 | [13] 0.017 | [14] -0.046 | [15] -0.028 | [16] -0.037 | [17] 0.029 | [18] 0.064 | [19] 0.007 | [20] 0.025

TUBB1 (UniProt Q9H4B7)
Sequence of UniProt Q9H4B7 (Q9H4B7 whole entry, looked up): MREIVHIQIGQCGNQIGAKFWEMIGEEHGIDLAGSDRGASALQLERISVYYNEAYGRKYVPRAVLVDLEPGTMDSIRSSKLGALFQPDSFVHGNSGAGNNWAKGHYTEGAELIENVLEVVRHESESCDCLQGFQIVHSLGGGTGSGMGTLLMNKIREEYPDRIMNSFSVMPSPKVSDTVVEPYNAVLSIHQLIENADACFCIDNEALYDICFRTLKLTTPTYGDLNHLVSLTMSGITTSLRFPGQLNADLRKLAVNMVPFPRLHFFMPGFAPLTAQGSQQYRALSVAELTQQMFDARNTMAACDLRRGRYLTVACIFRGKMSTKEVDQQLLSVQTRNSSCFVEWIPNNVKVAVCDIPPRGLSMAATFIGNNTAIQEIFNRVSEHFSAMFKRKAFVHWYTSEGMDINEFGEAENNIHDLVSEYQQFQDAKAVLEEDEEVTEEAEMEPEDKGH
inactive: [1] -0.006 | [2] -0.007 | [3] -0.025 | [4] 0.093 | [5] -0.01 | [6] -0.015 | [7] -0.027 | [8] -0.046 | [9] 0.036 | [10] -0.06 | [11] 0.095 | [12] -0.013 | [13] -0.043 | [14] -0.004 | [15] 0.002 | [16] 0.079 | [17] 0.03 | [18] 0.009 | [19] -0.006 | [20] -0.019

TMEM263 (UniProt Q8WUH6)
active: [17] -0.512
inactive: [1] 0.149 | [2] 0.015 | [3] 0.06 | [4] -0.072 | [5] 0.02 | [6] 0.178 | [7] -0.066 | [8] 0.112 | [9] -0.028 | [10] 0.208 | [11] 0.151 | [12] 0.153 | [13] -0.134 | [14] -0.079 | [15] 0.011 | [16] 0.021 | [18] 0.063 | [19] -0.021 | [20] -0.154

TBL2 (UniProt Q9Y4P3)
Sequence of UniProt Q9Y4P3 (Q9Y4P3 whole entry, looked up): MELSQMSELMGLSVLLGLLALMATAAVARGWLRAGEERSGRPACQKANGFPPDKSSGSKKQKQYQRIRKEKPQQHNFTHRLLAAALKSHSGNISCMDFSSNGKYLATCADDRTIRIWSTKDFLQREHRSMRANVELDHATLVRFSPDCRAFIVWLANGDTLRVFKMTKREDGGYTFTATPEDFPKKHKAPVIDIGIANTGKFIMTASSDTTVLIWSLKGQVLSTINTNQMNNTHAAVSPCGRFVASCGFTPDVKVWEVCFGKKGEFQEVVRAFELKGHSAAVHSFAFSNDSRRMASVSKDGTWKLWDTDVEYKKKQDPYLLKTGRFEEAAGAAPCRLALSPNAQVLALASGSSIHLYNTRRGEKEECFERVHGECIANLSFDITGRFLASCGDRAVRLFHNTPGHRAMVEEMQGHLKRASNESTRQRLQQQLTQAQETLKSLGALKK
inactive: [1] -0.025 | [2] -0.002 | [3] -0.007 | [4] -0.068 | [5] 0.014 | [6] -0.053 | [7] 0.063 | [8] 0.032 | [9] -0.013 | [10] 0.055 | [11] -0.025 | [12] -0.043 | [13] -0.008 | [14] -0.004 | [15] 0.014 | [16] -0.031 | [17] -0.06 | [18] -0.007 | [19] 0.003 | [20] -0.037

TTMP isoform 3 (UniProt Q5BVD1)
Sequence of UniProt Q5BVD1 (Q5BVD1 whole entry, looked up): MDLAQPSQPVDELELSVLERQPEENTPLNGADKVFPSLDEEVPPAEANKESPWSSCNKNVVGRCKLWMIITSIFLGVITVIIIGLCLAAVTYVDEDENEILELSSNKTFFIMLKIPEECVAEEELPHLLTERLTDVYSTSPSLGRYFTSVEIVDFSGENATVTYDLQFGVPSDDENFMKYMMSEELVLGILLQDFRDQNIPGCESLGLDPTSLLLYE
inactive: [1] -0.1 | [2] 0.013 | [3] -0.241 | [5] 0.138 | [6] 0.384 | [7] -0.022 | [8] 0.137 | [9] -0.197 | [10] 0.47 | [11] 0.118 | [12] -0.023 | [13] -0.079 | [14] -0.022 | [15] -0.046 | [16] -0.475 | [17] -0.089 | [18] 0.048 | [19] 0.116 | [20] -0.113
active: [4] -0.618

TLE3 isoform 4 (UniProt Q04726)
Sequence of UniProt Q04726 (Q04726 whole entry, looked up): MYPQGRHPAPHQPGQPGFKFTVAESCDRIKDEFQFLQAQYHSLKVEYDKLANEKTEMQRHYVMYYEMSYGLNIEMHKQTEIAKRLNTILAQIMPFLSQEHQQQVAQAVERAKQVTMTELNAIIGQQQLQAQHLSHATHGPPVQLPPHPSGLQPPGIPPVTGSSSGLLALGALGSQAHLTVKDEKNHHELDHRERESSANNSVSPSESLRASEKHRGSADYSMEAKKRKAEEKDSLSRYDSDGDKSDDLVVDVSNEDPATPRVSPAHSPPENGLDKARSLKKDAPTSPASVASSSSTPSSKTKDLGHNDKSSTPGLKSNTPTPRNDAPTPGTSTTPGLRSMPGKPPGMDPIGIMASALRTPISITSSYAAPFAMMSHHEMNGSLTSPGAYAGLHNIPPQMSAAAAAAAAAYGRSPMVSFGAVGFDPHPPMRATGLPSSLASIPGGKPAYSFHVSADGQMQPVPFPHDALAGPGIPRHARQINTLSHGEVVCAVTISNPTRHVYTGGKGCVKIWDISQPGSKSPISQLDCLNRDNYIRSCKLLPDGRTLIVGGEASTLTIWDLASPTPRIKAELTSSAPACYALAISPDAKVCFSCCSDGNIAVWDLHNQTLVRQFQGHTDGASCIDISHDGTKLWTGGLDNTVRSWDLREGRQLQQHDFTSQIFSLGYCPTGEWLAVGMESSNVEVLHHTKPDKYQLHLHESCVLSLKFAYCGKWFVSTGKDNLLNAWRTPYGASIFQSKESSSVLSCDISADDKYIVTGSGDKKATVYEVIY
inactive: [1] -0.01 | [2] 0.008 | [3] 0.003 | [4] 0.004 | [5] -0.015 | [6] 0 | [7] -0.029 | [8] -0.016 | [9] 0.1 | [10] -0.048 | [11] 0.011 | [12] 0.053 | [13] -0.002 | [14] 0.001 | [15] -0.038 | [16] 0.008 | [17] -0.003 | [18] 0.012 | [19] 0.001 | [20] -0.003

UBIAD1 (UniProt Q9Y5Z9)
Sequence of UniProt Q9Y5Z9 (Q9Y5Z9 whole entry, looked up): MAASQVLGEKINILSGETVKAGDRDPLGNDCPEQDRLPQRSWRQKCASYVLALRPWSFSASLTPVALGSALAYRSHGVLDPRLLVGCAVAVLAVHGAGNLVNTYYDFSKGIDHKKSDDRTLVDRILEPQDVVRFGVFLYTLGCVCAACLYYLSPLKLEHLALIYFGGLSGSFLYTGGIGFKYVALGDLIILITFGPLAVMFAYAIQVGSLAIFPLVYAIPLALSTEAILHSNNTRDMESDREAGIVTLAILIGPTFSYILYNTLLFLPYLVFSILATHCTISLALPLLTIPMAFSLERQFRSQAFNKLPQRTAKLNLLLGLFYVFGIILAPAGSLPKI
inactive: [1] 0.031 | [3] -0.048 | [4] 0.036 | [5] -0.054 | [6] 0 | [7] -0.024 | [8] -0.014 | [10] 0.016 | [11] 0.14 | [12] -0.014 | [13] 0.117 | [14] 0.125 | [15] -0.014 | [16] 0.096 | [17] 0.04 | [18] -0.019 | [19] -0.034 | [20] -0.027

TNKS (UniProt O95271)
Sequence of UniProt O95271 (O95271 whole entry, looked up): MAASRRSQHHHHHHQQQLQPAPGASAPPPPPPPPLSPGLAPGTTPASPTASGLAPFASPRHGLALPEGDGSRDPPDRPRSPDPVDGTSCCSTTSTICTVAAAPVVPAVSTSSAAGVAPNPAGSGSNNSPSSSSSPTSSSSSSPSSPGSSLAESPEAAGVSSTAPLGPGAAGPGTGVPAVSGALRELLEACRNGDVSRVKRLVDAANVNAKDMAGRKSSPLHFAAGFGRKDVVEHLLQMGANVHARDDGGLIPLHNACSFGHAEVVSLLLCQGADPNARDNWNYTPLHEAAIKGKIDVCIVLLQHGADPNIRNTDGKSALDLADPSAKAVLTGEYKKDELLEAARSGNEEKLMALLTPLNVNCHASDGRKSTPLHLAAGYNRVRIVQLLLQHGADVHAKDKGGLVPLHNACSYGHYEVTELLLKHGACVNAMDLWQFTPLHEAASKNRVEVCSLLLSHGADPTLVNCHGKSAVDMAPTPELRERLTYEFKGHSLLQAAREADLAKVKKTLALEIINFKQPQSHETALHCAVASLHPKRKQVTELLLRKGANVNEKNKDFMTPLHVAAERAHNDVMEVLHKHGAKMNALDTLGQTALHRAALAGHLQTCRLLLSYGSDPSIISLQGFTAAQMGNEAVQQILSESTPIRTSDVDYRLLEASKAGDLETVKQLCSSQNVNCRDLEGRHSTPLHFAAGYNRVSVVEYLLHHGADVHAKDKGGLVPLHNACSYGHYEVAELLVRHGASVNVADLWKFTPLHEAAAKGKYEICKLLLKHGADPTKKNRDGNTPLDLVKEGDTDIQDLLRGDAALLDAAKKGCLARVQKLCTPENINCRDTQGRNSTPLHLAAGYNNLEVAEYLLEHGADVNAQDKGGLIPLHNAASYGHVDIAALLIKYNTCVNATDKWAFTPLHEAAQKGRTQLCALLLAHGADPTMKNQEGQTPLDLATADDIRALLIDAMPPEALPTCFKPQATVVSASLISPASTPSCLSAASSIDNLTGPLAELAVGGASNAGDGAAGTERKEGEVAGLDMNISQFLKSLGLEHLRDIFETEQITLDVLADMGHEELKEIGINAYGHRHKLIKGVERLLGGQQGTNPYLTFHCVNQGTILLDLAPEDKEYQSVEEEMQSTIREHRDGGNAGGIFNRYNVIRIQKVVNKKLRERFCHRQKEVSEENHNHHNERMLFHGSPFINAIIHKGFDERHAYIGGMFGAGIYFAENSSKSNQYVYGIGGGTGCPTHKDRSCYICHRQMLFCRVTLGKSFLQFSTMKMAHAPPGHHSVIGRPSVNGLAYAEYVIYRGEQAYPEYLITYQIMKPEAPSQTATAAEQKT
active: [4] -0.302
inactive: [1] -0.085 | [3] -0.031 | [5] -0.027 | [6] 0.038 | [7] 0.073 | [8] -0.013 | [10] 0.107 | [11] -0.053 | [12] -0.016 | [13] 0.081 | [14] 0.04 | [15] -0.051 | [16] -0.021 | [17] 0.103 | [18] 0.032 | [19] 0.088 | [20] 0.028
